From PubChem BioAssay (NCATS)
Inconclusive results are not listed. Unmarked numbers belong to inactive results. Activity calls are given as the source filed them. Calls come from the whole dose curve; as a rule, active = well fitted curve in the direction sought with a large enough effect; inconclusive = small, poorly fitted or top-dose-only effect, or another doubt; inactive = no such curve, though single readings can be large; an effect the other way counts as inactive or inconclusive.

Tested on: Zika virus NS2B-NS3 protease (unlinked)
Experiment: Optimization of GU AMC qHTS for Zika virus inhibitors: Unlinked NS2B-NS3 protease assay (AID 1347151); note: nearly all actives have a fitted effect of over 80% in size; note: potency is the fitted concentration of half-maximal effect;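 for activity change, negative = inhibition: 0% = no-inhibitor control and -100% = no-enzyme control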
Settings: recombinant ZIKV NS2B-NS3 protease, fluorogenic AMC substrate; series mostly up to 52.5 µM; activity change, negative = inhibition: at the top concentration
Method in brief: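 Fluorescence gain (340/450 nm) over 15 min at room temperature, ~20% conversion, gave percent inhibition fitted to a 4-parameter Hill equation; enzyme was unlinked NS2B-NS3 (25 nM final), pH 8.0 Tris buffer.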

SMILES	activity change, negative = inhibition [%]	Potency
CN(C)CCCN1c2ccccc2Sc2ccccc21	-2.08	
CC(=O)Oc1cc(C(C)C)c(OCCN(C)C)cc1C	4.15	
CCN(Cc1ccncc1)C(=O)C(CO)c1ccccc1 (stereo not given)	2.03	
CC(C)NNC(=O)c1ccncc1	-0.361	
Brc1c(NC2=NCCN2)ccc2nccnc12	2.03	
CC(C)(Oc1ccc(CCNC(=O)c2ccc(Cl)cc2)cc1)C(=O)O	5.07	
OC(CCN1CCCCC1)(c1ccccc1)C1CCCCC1 (stereo not given)	4.52	
Cc1ccc(/C(=C\CN2CCCC2)c2ccccn2)cc1	6.88	
NC(N)=N/N=C/c1c(Cl)cccc1Cl	0.861	
CN(C)CCN(Cc1cccs1)c1ccccn1	-2.18	
CN1C[C@H](C(=O)N[C@]2(C)O[C@@]3(O)[C@@H]4CCCN4C(=O)[C@H](Cc4ccccc4)N3C2=O)C[C@@H]2c3cccc4[nH]cc(c34)C[C@H]21	-13.2	
O=C(O)CP(=O)(O)O	4.33	
NCCCNCCSP(=O)(O)O	7.4	
NC(Cc1ccc(Cl)cc1)C(=O)O (stereo not given)	-6.54	
CCCCCN(CCCCC)C(=O)C(CCC(=O)O)NC(=O)c1ccc(Cl)c(Cl)c1 (stereo not given)	-23.2	
O=C(CCNNC(=O)c1ccncc1)NCc1ccccc1	-8.98	
CN(C(=O)CCCOc1ccc2[nH]c(=O)ccc2c1)C1CCCCC1		26.7 µM (active)

SMILES	activity change, negative = inhibition [%]	Potency
CCOC(=O)C1=C(C)NC(C)=C(C(=O)OC)C1c1cccc(Cl)c1Cl (stereo not given)		26.7 µM (active)
C(=C\c1ccccc1)/CN1CCN(C(c2ccccc2)c2ccccc2)CC1	3.27	
CCN(CC)CCNC(=O)c1cc(S(C)(=O)=O)ccc1OC	0.272	
CC(=O)[C@@]1(O)CC[C@H]2[C@@H]3CCC4=CC(=O)CC[C@]4(C)[C@H]3CC[C@@]21C	0.336	
C[n+]1cc2c3c(ccc2c2ccc4cc5c(cc4c21)OCO5)OCO3		5.97 µM (active)
C[N+](C)(C)CCOC(N)=O	1.36	
COc1ccc(CCN(C)CCCC(C#N)(c2cc(OC)c(OC)c(OC)c2)C(C)C)cc1OC (stereo not given)	9.42	
C[C@]12C=CC(=O)C=C1CC[C@H]1[C@@H]3C[C@@H](O)[C@](O)(C(=O)CO)[C@@]3(C)C[C@H](O)[C@@]12F	2.02	
COC(=O)[C@H]1[C@H]2C[C@@H]3c4[nH]c5cc(OC)ccc5c4CCN3C[C@H]2C[C@@H](OC(=O)c2cc(OC)c(OC)c(OC)c2)[C@@H]1OC		15 µM (active)
CC(C)COCC(CN(Cc1ccccc1)c1ccccc1)N1CCCC1 (stereo not given)	-14.4	
C[C@H](CS)C(=O)N1CCC[C@H]1C(=O)O	2.94	
Nc1nc(N)c2nc(-c3ccccc3)c(N)nc2n1	4910	
C[C@]12CC[C@@H]3c4ccc(O)cc4C[C@@H](CCCCCCCCCS(=O)CCCC(F)(F)C(F)(F)F)[C@H]3[C@@H]1CC[C@@H]2O (stereo not given in full)	-5.32	
CCCOc1ccccc1-c1nc2n[nH]nc2c(=O)[nH]1	0.85	
COC(=O)C1=C(C)NC(C)=C(C(=O)OCCN(C)Cc2ccccc2)C1c1cccc([N+](=O)[O-])c1 (stereo not given)	-9.41	
CN/C(=C\[N+](=O)[O-])NCCSCc1ccc(CN(C)C)o1	-2.45	
O=C(O)CN(CCN(CC(=O)O)CC(=O)O)CCN(CC(=O)O)CC(=O)O	-9.72	

Tested on: Zika virus NS2B-NS3 protease
Experiment: Primary screen GU AMC qHTS for Zika virus inhibitors (AID 1347154);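 note: 0% = no-inhibitor control and -100% = no-enzyme control; nearly all actives have a fitted effect of over 70% in size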
Settings: Zika NS2B-NS3 unlinked protease, AMC fluorogenic substrate; series mostly up to 54.1 µM; activity change, negative = inhibition: at the top concentration
Method in brief: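 Unlinked Zika NS2B hydrophilic domain/NS3 protease domain noncovalent complex (25 nM final) in 10 mM Tris-HCl pH 8.0, 0.01% Tween 20, with AMC peptide substrate. Fluorescence (ex 340, em 450 nm) change over 15 min, room temperature; percent inhibition fitted to 4-parameter Hill equation.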

SMILES	activity change, negative = inhibition	outcome
CN(C)CCCN1c2ccccc2Sc2ccccc21	1.55%	
CC(=O)Oc1cc(C(C)C)c(OCCN(C)C)cc1C	-2.94%	
CCN(Cc1ccncc1)C(=O)C(CO)c1ccccc1 (stereo not given)	3.46%	
CC(C)NNC(=O)c1ccncc1	-5.12%	
Brc1c(NC2=NCCN2)ccc2nccnc12		inactive
CC(C)(Oc1ccc(CCNC(=O)c2ccc(Cl)cc2)cc1)C(=O)O		inactive
Cc1ccc(/C(=C\CN2CCCC2)c2ccccn2)cc1	-1.28%	
NC(N)=N/N=C/c1c(Cl)cccc1Cl	5.62%	
CN(C)CCN(Cc1cccs1)c1ccccn1	-5.28%	
CN1C[C@H](C(=O)N[C@]2(C)O[C@@]3(O)[C@@H]4CCCN4C(=O)[C@H](Cc4ccccc4)N3C2=O)C[C@@H]2c3cccc4[nH]cc(c34)C[C@H]21	-9.55%	
O=C(O)CP(=O)(O)O	-3.08%	
NCCCNCCSP(=O)(O)O	-3.39% [at 6.83 µM]	
NC(Cc1ccc(Cl)cc1)C(=O)O (stereo not given)	-1.34% [at 0.59 µM]	
CCCCCN(CCCCC)C(=O)C(CCC(=O)O)NC(=O)c1ccc(Cl)c(Cl)c1 (stereo not given)	-17.7%	
O=C(CCNNC(=O)c1ccncc1)NCc1ccccc1	0.728%	
CCOC(=O)c1cnc2c(cnn2CC)c1NN=C(C)C		inactive

SMILES	activity change, negative = inhibition	outcome
C(=C\c1ccccc1)/CN1CCN(C(c2ccccc2)c2ccccc2)CC1	-3.8%	
CCN(CC)CCNC(=O)c1cc(S(C)(=O)=O)ccc1OC	-0.0966%	
CC(=O)[C@@]1(O)CC[C@H]2[C@@H]3CCC4=CC(=O)CC[C@]4(C)[C@H]3CC[C@@]21C	2.49%	
C[n+]1cc2c3c(ccc2c2ccc4cc5c(cc4c21)OCO5)OCO3	-20.9% [at 25.8 µM]	
C[N+](C)(C)CCOC(N)=O	-3.89%	
COc1ccc(CCN(C)CCCC(C#N)(c2cc(OC)c(OC)c(OC)c2)C(C)C)cc1OC (stereo not given)		inactive
C[C@]12C=CC(=O)C=C1CC[C@H]1[C@@H]3C[C@@H](O)[C@](O)(C(=O)CO)[C@@]3(C)C[C@H](O)[C@@]12F	-6.66%	
COC(=O)[C@H]1[C@H]2C[C@@H]3c4[nH]c5cc(OC)ccc5c4CCN3C[C@H]2C[C@@H](OC(=O)c2cc(OC)c(OC)c(OC)c2)[C@@H]1OC	-9.54%	
CC(C)COCC(CN(Cc1ccccc1)c1ccccc1)N1CCCC1 (stereo not given)		inactive
C[C@H](CS)C(=O)N1CCC[C@H]1C(=O)O	-1.85%	
C[C@]12CC[C@@H]3c4ccc(O)cc4C[C@@H](CCCCCCCCCS(=O)CCCC(F)(F)C(F)(F)F)[C@H]3[C@@H]1CC[C@@H]2O (stereo not given in full)	-18.2%	
CCCOc1ccccc1-c1nc2n[nH]nc2c(=O)[nH]1		inactive
COC(=O)C1=C(C)NC(C)=C(C(=O)OCCN(C)Cc2ccccc2)C1c1cccc([N+](=O)[O-])c1 (stereo not given)		inactive
CN/C(=C\[N+](=O)[O-])NCCSCc1ccc(CN(C)C)o1		inactive
O=C(O)CN(CCN(CC(=O)O)CC(=O)O)CCN(CC(=O)O)CC(=O)O	-7.74% [at 25.8 µM]	
